# Results from PubChem BioAssay AID2284109 (EPA ToxCast).
# Activity calls are given as the source filed them. Rule for the calls: active = hit-call score of the fitted dose curve at least 0.9, where 1 is the maximum; inactive = score below 0.9.
# Target: human p38beta (SAPK2) CMGC Kinase, MAPK11 (gene 5600) (UniProt Q15759)
# Assay: ERF_KP_ENZ_hMAPK11: Eurofins (ERF) Enzymatic Radiometric [10 uM ATP] KinaseProfiler LeadHunter Assay for human p38beta (SAPK2) CMGC Kinase
# Protocol: ERF_KP_ENZ_hMAPK11 is a biochemical, single-readout assay that uses extracted gene-proteins in a cell-free assay. Measurements were taken 0.66 hour after chemical dosing in a 96-well plate. See SAPK2 (p38beta) Human CMGC Kinase Enzymatic Radiometric Assay [10 uM ATP], KinaseProfiler.ERF_KP_ENZ_hMAPK11 is an assay component calculated from the ERF_KP_ENZ_hMAPK11 assay. It is designed to measure enzyme activity using a type of enzyme reporter as detected by scintillation counting with radiometry technology.Data from the assay component ERF_KP_ENZ_hMAPK11 was analyzed at the assay endpoint, ERF_KP_ENZ_hMAPK11, in the positive analysis fitting direction relative to DMSO as the negative control and baseline of activity. Using a type of enzyme reporter, loss-of-signal activity can be used to understand changes in enzymatic activity as they relate to gene MAPK11. To generalize the intended target to other relatable targets, this assay endpoint is annotated to the kinase intended target family, where the subfamily is serine/threonine kinase.
# SAPK2b (h) is incubated with 25 mM Tris pH 7.5, 0.02 mM EGTA, 0.33 mg/mL myelin basic protein, 10 mM MgAcetate and [gamma-33P]-ATP (specific activity and concentration as required). The reaction is initiated by the addition of the Mg/ATP mix. […]
# Sequence of human p38beta (SAPK2) CMGC Kinase, MAPK11 (gene 5600) (Q15759 whole entry, looked up): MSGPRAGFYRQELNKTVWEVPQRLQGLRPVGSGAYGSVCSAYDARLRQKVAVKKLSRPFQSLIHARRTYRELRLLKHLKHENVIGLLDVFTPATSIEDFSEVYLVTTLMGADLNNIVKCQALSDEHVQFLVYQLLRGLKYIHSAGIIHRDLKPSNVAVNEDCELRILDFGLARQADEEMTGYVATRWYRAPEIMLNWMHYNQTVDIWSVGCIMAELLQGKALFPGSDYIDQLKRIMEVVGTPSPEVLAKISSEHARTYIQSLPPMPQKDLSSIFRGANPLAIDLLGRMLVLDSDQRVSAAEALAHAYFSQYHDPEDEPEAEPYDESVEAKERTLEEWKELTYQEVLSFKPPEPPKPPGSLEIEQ
row,Compound,AC50
1,O=C(/C=C/c1ccc(O)cc1)CC(=O)/C=C/c1ccc(O)cc1,0.293 nM (active)
